# According to PubChem BioAssay (NCATS):
# Results filed as inconclusive are left out. A number with no mark means an inactive call. Calls of active or inactive are those of the source. Calls follow the shape of the dose curve; as a rule, active = well fitted curve in the direction sought with a large enough effect; inconclusive = small, poorly fitted or top-dose-only effect, or effect the other way, or another doubt; inactive = no such curve, though single readings can be large or run the other way. Starred links: 1 amine or outer side, 2 acyl side, 3 side chain; linkers in the order of their positions; H or OH if unused. Positions of bridges follow the written chain, without caps; N, C: chain ends. Non-standard residues stand in square brackets, D forms with d. Residues, ends and D or L forms follow the SMILES beside them. ξ: configuration not given here. *: point of attachment. X3 = C[C@@H](Oc1ccc([C@H](N[*:1])C(=O)[*:2])cc1)[C@]1(/C=C\C(=O)[*:3])CO1; d(aIle) = CC[C@H](C)[C@@H](N)C(=O)O; X2 = CC(C)[C@@H](O)C(C)C(=O)*; ξNMeF = CNC(Cc1ccccc1)C(=O)O; ξT = CC(O)C(N)C(=O)O; ξS = NC(CO)C(=O)O
# Experiment: DH5-alpha competent E. coli microbial cell viability qHTS against the NCATS CANVASS Library (AID 1347377); as to viability signal change, negative = cytotoxic: 0% is about no effect
# Settings: BacTiter-Glo ATP luminescence, overnight; series mostly up to 46.1 µM; viability signal change, negative = cytotoxic: at the top concentration
# Text: Natural products and their derivatives continue to be wellsprings of nascent therapeutic potential. However, many laboratories have limited resources for biological evaluation, leaving their previously isolated or synthesized compounds largely or completely untested. To address this issue, the Canvass library of natural products was assembled (https://tripod.nih.gov/canvass), in collaboration with academic and industry researchers, for quantitative high-throughput screening (qHTS) across a diverse set of cell-based and biochemical assays. The pure (>85% purity by liquid chromatography/mass spectrometry [LC/MS]) Canvass library of 346 natural products were submitted by 45 academic laboratories and companies around the world. We collected pure natural products to circumvent deconvolution and structure elucidation due to time and resource limitations. The library was formatted into 1536-well plates and evaluated in 50 qHTS (in an 11-pnt concentration series) bioassays with broad scope of disease-relevant mechanisms. The resulting data set from 50 different assays was then systematically analyzed to identify overall trends and specific natural products with interesting biological activities. Reported herein are the results of each individual qHTS and their corresponding assay protocol. The BacTiter-Glo microbial cell viability assay is a homogeneous method for determining the number of viable bacterial cells in culture based on quantitation of the ATP present. ATP is an indicator of metabolically active cells. The homogeneous assay procedure involves adding a single reagent (BacTiter-GloTM Reagent) directly to bacterial cells in medium and measuring luminescence. National Center for Advancing Translational Sciences (NCATS), Rockville, MD National Institute of Health (NIH), Bethesda, Maryland
# DH5-alpha competent E.coli cytotoxicity protocol: 1. In a 1536 well, tissue culture treated white solid bottom plates (Greiner Bio-One North America), 5 uL of DH5-alpha competent E. coli suspension (0.9 OD culture diluted 0.2 OD) was dispensed into columns 1, 2, and 5-48 using the Multidrop Combi dispenser (Thermo Fisher Scientific). 2. Controls and compounds were pin transferred (~23 nL volume) to the assay plates via Wako Pin-tool (Wako Automation, Richmond VA) equipped with a 1536 pin head. The compounds were transferred to columns 5-48 resulting in a final concentration ranging from 0.17nM to 92uM. Daunomycin was used as a control in various concentrations (1mM working concentration; 1:2 dilution; 16 points; n=2; column 2, rows) for a final concentration range of 0.2 nM to 9.2 uM. 3. The assay plates were incubated overnight at 37C, 5% CO2, 95% humidity. 4. 2.5 uL of BacTiterGlo solution (Promega) was then added to the assay plates (column 1-48, rows 1-32). The assay plates were incubated at room temperature for 20 min. 5. Luminescence signal was acquired via the ViewLux plate reader using a clear emission filter, 2 second exposure and 2x binning settings.
Structure (SMILES),"viability signal change, negative = cytotoxic",outcome
C/C=C1/CN2CC[C@@]34c5ccccc5N(C)[C@@H]3[C@@H]2C[C@@H]1[C@H]4C(=O)OC,13%,–
CC[C@@H]1CN2CCc3c([nH]c4cccc(OC)c34)[C@@H]2C[C@@H]1/C(=C\OC)C(=O)OC,–,inactive
C/C=C1/CN2CC[C@]34C(=C(C(=O)OC)[C@H]1C[C@H]23)Nc1ccccc14,7.15%,–
C=C(C)[C@H]1C(=O)c2c3c(cc4c5c(n1c24)[C@@]1(C)[C@@H](CC[C@H]2[C@](C)(/C=C/C=C(\C)C(=O)O)[C@@H](O)CC[C@@]21C)C5)C1=CC(C)(C)OC(C)(C)[C@H]1[C@@H]3O,0.687%,–
CO[C@@]12c3c(C)cc(O)c4c(=O)occ(c34)C(=O)[C@@H]1[C@]13COC(=O)c4c(O)cc(C)c(c41)C(=O)[C@H]2[C@@H]3OC(C)=O,–,inactive
CO[C@@H](/C=C/CC/C=C/C(=O)O)[C@@H](O)[C@H](C)/C=C(\C)[C@H](O)[C@H](C)C(=O)CCCC1CC(=O)NC(=O)C1,–,inactive
CC[C@H]1CN2CCc3c([nH]c4cccc(OC)c34)[C@@H]2C[C@@H]1/C(=C\OC)C(=O)OC,9.63%,–
C/C=C/[C@@H]1[C@H]2C[C@@H](C)CC[C@@H]2C(C)=C[C@H]1C(=O)c1c(O)c(-c2ccc(O)cc2)c[nH]c1=O,6.42%,–
c1ccc2nc3c(cc2c1)[nH]c1ccccc13,7.75%,–
C=CC(C)(C)[C@@]12C[C@H]3C(=O)N/C(=C/c4cnc[nH]4)C(=O)N3[C@@H]1Nc1ccccc12,–,inactive
CO[C@H]([C@@H](C)[C@H]1O[C@]1(C)C[C@H](C)/C=C/C=C(\C)[C@H]1O[C@@H](CC(=O)O)CC[C@@H]1C)[C@@H](C)O,4.02%,–
C=C[C@]12C=CCN3CC[C@@]4(c5ccccc5NC(=O)[C@@H]4C1)[C@@H]32,–,inactive
C[C@]12CCC3[C@@H](CC[C@@H]4C[C@@H](O)CC[C@]34CO)[C@@]1(O)CC[C@@H]2C1=CC(=O)OC1 (stereo partly drawn),3.43%,–
CO[C@H]1C[C@H](O[C@H]2[C@@H](O)C[C@H](O[C@H]3CC[C@]4(C=O)[C@H]5CC[C@]6(C)C(C7=CC(=O)OC7)CC[C@]6(O)[C@@H]5CC[C@]4(O)C3)O[C@@H]2C)O[C@H](C)[C@H]1O[C@H]1C[C@@H](OC)[C@@H](O[C@@H]2O[C@H](CO)[C@@H](O)[C@H](O)[C@H]2O)[C@@H](C)O1 (stereo partly drawn),–,inactive
CO[C@H]1[C@H](O[C@H]2CC[C@]3(C=O)[C@H]4CC[C@]5(C)[C@@H](C6=CC(=O)OC6)CC[C@]5(O)[C@@H]4CC[C@]3(O)C2)O[C@H](C)[C@H](O)[C@@H]1OC,–,inactive
CCCCC1CC[C@H]2CCCC(CCC)N12 (stereo partly drawn),15.2%,–
COC1=C(C2=C(OC)C(=O)c3cc4c(c(O)c3C2=O)C(=O)O[C@H](C)C4)C(=O)c2c(cc3c(c2O)C(=O)O[C@H](C)C3)C1=O,–,inactive [at 15.4 µM]

Structure (SMILES),"viability signal change, negative = cytotoxic",outcome
CC[C@H](C)[C@H]1NC(=O)[C@@H](NC(=O)C(C)[C@H](O)C(C)C)[C@@H](C)OC(=O)C2COC(=O)CNC(=O)/C=C\[C@]3(CO3)[C@@H](C)Oc3ccc(cc3)[C@H](NC1=O)C(=O)N(C)C(Cc1ccccc1)C(=O)NC(C(C)O)C(=O)N2 (stereo partly drawn) (X2-T[d(aIle)][X3][ξNMeF][ξT][ξS]; ester 1-C; linker 3-6 via G),17% [at 27.5 µM],–
CC[C@]12C=CCN3CC[C@]4(C(=C(C(=O)OC)C1)Nc1ccccc14)[C@@H]32,13.2%,–
CC(C)CC1C(=O)O[C@H](C(C)C)C(=O)N(C)C(CC(C)C)C(=O)O[C@@H](C(C)C)C(=O)N(C)C(CC(C)C)C(=O)O[C@H](C(C)C)C(=O)N(C)C(CC(C)C)C(=O)O[C@@H](C(C)C)C(=O)N1C (stereo partly drawn),0.745%,–
C/C=C(\C)C(=O)O[C@@H]1[C@@H](O)[C@@H]2O[C@H]3[C@H](O[C@@H](CCCCC)CCCCCCC(=O)CCC(=O)OC[C@@H](O2)[C@H]1OC(=O)/C=C/c1ccccc1)O[C@H](C)[C@H](OC(C)=O)[C@@H]3O,3.53%,–
C=C[C@H]1CN2CCc3c([nH]c4cccc(OC)c34)[C@@H]2C[C@@H]1/C(=C\OC)C(=O)OC,12.9%,–
COC1C(O)C(C)OC(OC2C(Oc3cccc4c(O)c5c(=O)oc6ccc(C)c7c(=O)oc(c34)c5c67)OC(C)C(O)C2O)C1O (stereo not drawn),–,inactive
C[C@]12CC(O)C3[C@@H](CC[C@@H]4C[C@@H](O)CC[C@]34CO)[C@@]1(O)CC[C@@H]2C1=CC(=O)OC1 (stereo partly drawn),18.3%,–
O[C@H]1C=C[C@@]23CCN(Cc4cc5c(cc42)OCO5)[C@@H]3C1,–,inactive
CC[C@@H]1CN2CCC3(Nc4cccc(OC)c4C3=O)[C@@H]2C[C@@H]1/C(=C\OC)C(=O)OC (stereo partly drawn),12.6%,–
C=CC(C)(C)[C@@]12C[C@H]3C(=O)N/C(=C\c4cnc[nH]4)C(=O)N3[C@@H]1Nc1ccccc12,–,inactive
C[N+](C)(C)CCc1c[nH]c2ccccc12,–,inactive
C/C(=C\[C@H](C)C(=O)C[C@H](O)CC1CC(=O)NC(=O)C1)[C@@H]1OC(=O)/C=C/CC/C=C/C=C/[C@@H]1C,–,inactive
C[C@]12CC(O)C3[C@@H](CCC4C[C@@H](O)CC[C@@]43CO)[C@@]1(O)CC[C@@H]2C1=CC(=O)OC1 (stereo partly drawn),4.11%,–
C1=C2CCCN[C@H]2C2CC1[C@H]1CCCCN1C2 (stereo partly drawn),14.8%,–
CCCC[C@@H]1CC[C@H]2CCCC(CCCO)N12 (stereo partly drawn),9.94%,–
CCCC[C@@H](C)/C=C1/CN2CCC[C@H]2[C@@](C)(O)[C@@H]1O,5.99%,–
